HttQ103 aggreg: inhibitors of mutant huntingtin aggregate formation in PC12 cells | hit rate 1.1% among 220,000 | PC12 HttQ103-GFP aggregates, Acumen cytometry, 40 h | AID 1688 | Potency, µM (highest dose often 46.1 µM), actives largely listed as inhibitors; note: nearly all actives have a fitted effect of over 60% in size
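PC12/HTTQ103-GFP, ecdysone-inducible; teb 100 nM; cpd qHTS titration; GFP aggregates read on laser cytometer, Ex 488/Em 500-530 nm.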
HPGD block: blocks human HPGD enzyme activity | P15428 | purified HPGD, NADH fluorescence kinetic, PGE2 substrate | Potency, µM, most hits filed as inhibitors | hit rate 4.3% among 150,000 | AID 894; active = well fitted inhibition curve with a large enough effect, not every such curve was filed as active; inconclusive = small, poorly fitted or top-dose-only effect, or another doubt; inactive = no such curve, though single readings can be large or run the other way
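NADH formation kinetics: reaction with 30 uM PGE2 and 1 mM NAD+ (final), 20 nM enzyme, Tris-HCl pH 8 with Tween 20, after 15 min compound preincubation at room temperature. Fluorescence change, last versus first of five reads.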
PNC assembly inh: inhibitors of perinucleolar compartment assembly | PC3M PTB-GFP, PNC prevalence imaging, 16 h; active compounds read low | activity change (PNC), negative = inhibition, % at 10 µM | hit rate 3.1% among 140,000 | AID 2417;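 active = readout at or below -70, meaning at least 70% loss of cells showing the perinucleolar compartment, a nuclear body marking cancer cells; inconclusive = readout between -30 and a set limit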
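Read-out is percentage of cells bearing a perinucleolar compartment, from automated 20x imaging of fixed, Hoechst-stained PC3M PTB-GFP cells. Cells were seeded 4 h, then exposed 16 h to compound (23 nl of library stock) in duplicate plates.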
HTT ATP protect: cytoprotection in Huntington HTT-Q103 PC12 cell model | hit rate 0.14% among 230,000 | PC12 HTT-Q103 induced, cytoprotection, ATP luminescence, 40 h | Potency, µM (doses to about 56.4 µM), usual class: activators; note: nearly all actives have a fitted effect of over 45% in size
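Compounds added alongside 100 nM tebufenozide, which induces toxic Q103 huntingtin exon 1-GFP in stable PC12 cells; surviving cells quantified by luminescent ATP measurement. Medium: phenol red-free DMEM, 5% equine and 5% calf serum.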
ALDH1A1 block: ALDH1A1 (human) enzyme inhibition. Purified ALDH1A1, NADH fluorescence, propionaldehyde substrate. AID 1030. hit rate 7.3% among 220,000. Potency, µM (titrated, usually from 75.3 µM), hits mostly inhibitors; active = well fitted inhibition curve with a large enough effect, not every such curve was filed as active; inconclusive = small, poorly fitted or top-dose-only effect, or another doubt; inactive = no such curve, though single readings can be large or run the other way
Target sequence (P00352 whole entry, looked up): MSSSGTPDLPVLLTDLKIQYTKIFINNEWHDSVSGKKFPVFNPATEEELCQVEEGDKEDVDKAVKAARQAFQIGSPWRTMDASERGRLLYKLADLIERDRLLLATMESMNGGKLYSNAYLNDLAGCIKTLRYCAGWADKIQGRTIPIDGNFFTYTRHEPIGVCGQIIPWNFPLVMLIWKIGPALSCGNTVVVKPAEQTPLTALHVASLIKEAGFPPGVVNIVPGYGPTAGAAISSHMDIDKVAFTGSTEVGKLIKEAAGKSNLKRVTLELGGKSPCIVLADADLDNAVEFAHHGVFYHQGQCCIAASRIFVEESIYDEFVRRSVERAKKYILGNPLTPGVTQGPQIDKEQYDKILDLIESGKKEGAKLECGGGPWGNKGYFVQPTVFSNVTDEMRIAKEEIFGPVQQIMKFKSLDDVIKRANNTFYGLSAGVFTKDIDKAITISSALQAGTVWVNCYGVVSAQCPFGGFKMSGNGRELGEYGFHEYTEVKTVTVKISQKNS
CBFb-RUNX1 inh: blocks binding between human CBF-beta and RUNX1. Potency, µM (highest dose often 59.8 µM), hits mostly inhibitors. AlphaScreen CBFb-His/RUNX1-biotin binding, biochemical. 230,000 tested, under 10 active. Q01196+Q13951
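CBFb-His/RUNX1-biotin, 30 nM each, preincubated 20 min RT; compound 15 min RT; Ni + streptavidin beads 50 ng each, 90 min RT; AlphaScreen read.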
Each line names hits and unclear results; the compound was inactive in the other large screens. Shown are actives, neighbours in structure and some others; about 11% of the full set was active somewhere. Unless noted, calls come from the whole dose curve; as a rule, active = well fitted curve in the direction sought with a large enough effect; inconclusive = small, poorly fitted or top-dose-only effect, or another doubt; inactive = no such curve, though single readings can be large; an effect the other way counts as inactive or inconclusive.

CCS(=O)(=O)N1CCC(C(=O)NCCC2=CCCCC2)CC1	PNC assembly inh inconclusive, ALDH1A1 block inconclusive
O=C(COC(=O)Cc1cn2ccsc2n1)Nc1nc2ccccc2s1	PNC assembly inh -100
O=C(CN1CCOCC1)Nc1ccccc1Sc1ccccc1	none
CCOC(=O)N1CCC(NC(=O)C2CCCN(Cc3nc(-c4cccc(Cl)c4)oc3C)C2)CC1 (centres undefined)	HttQ103 aggreg 7.9µM
Cc1ccc(-n2c(C)cc(/C=N/NC(=O)CC3(C)OCCO3)c2C)c(C)c1	ALDH1A1 block 14µM
Cc1noc(/C=C/c2ccco2)c1S(=O)(=O)N1CCC(C(=O)N2CCc3ccccc3C2)CC1	HPGD block 20µM, ALDH1A1 block inconclusive
O=C(c1oc2ccccc2c1CSCc1ccccc1)N1CCN(c2ncccn2)CC1	HttQ103 aggreg inconclusive, ALDH1A1 block 13µM
CCOC(=O)/C=C/C(=O)Nc1ccc(S(=O)(=O)N2CCCCCC2)cc1	ALDH1A1 block 3.55µM (no result: HPGD block, PNC assembly inh)
C[C@@H](NC(=O)/C(C#N)=C/c1ccc(O)c(O)c1)c1ccccc1	none (no result: HttQ103 aggreg, PNC assembly inh)
NC(=O)c1ccc(NC(=O)COC(=O)c2ccc3c(c2)OCCO3)cc1	none (no result: HPGD block, PNC assembly inh, ALDH1A1 block)
COc1ccc(COC(=O)N/N=C2/C[C@@H](O)[C@@H](O)[C@@H]3[C@@H]4C(=O)N(C5CCCCC5)C(=O)[C@H]4CC[C@H]23)cc1	none (no result: HttQ103 aggreg, HPGD block, PNC assembly inh)
COCC(=O)N(Cc1cc2ccc(C)c(C)c2n2nnnc12)C1CCCC1	ALDH1A1 block inconclusive (no result: HPGD block, PNC assembly inh)
CS(=O)(=O)c1ccc(CNC(=O)[C@@H]2C[C@H]2[C@@H](NP(=O)(c2ccccc2)c2ccccc2)c2ccccc2)cc1	none (no result: HttQ103 aggreg, PNC assembly inh)
COc1ccc(NCC(=O)Nc2ccc(Cl)cc2C)c(OC)c1	HPGD block 7.9µM, PNC assembly inh inconclusive, ALDH1A1 block 4.5µM, CBFb-RUNX1 inh inconclusive
O=[N+]([O-])c1ccc([C@@H](Nc2ccccc2)c2ccc3cccnc3c2O)cc1	ALDH1A1 block inconclusive (no result: HttQ103 aggreg, PNC assembly inh, CBFb-RUNX1 inh)
CCc1ccc(NC(=O)CSc2nc3ccsc3c(=O)n2CCCCCC(=O)O)cc1	none (no result: HPGD block, PNC assembly inh)
CCOc1ccc(CC(C(N)=O)C(N)=O)cc1CN(C)C	none
COc1ccc(Cc2nnc(NC(=O)C3CCCO3)s2)cc1OC (centres undefined)	PNC assembly inh inconclusive, ALDH1A1 block inconclusive
CC1(C)CN=C(N(Cc2ccccc2)C(=O)Nc2ccccc2)S1	none (no result: HTT ATP protect)
CCOc1ccc(S(=O)(=O)N2CCN(c3ccccc3)CC2)c2cccnc12	HttQ103 aggreg inconclusive, PNC assembly inh inconclusive, ALDH1A1 block 28.2µM
COc1ccc(-c2nn(CCC#N)cc2/C=N/O)cc1	HTT ATP protect inconclusive (no result: HPGD block, PNC assembly inh)
Nn1c(Cc2ccccc2F)nnc1SCC(=O)N1CC(=O)Nc2ccccc21	PNC assembly inh -100
Cc1cc(N/N=C/c2c(O)ccc3ccccc23)nc(-c2ccccc2O)n1	HttQ103 aggreg 10µM
CSc1ccc(Cn2nnc(C(=O)NCc3ccccc3)c2N)cc1	none
O=C1C2C3C=CC(C3)C2C(=O)N1/N=C/c1cc(Br)cc([N+](=O)[O-])c1O (centres undefined)	HttQ103 aggreg 13µM, PNC assembly inh inconclusive, ALDH1A1 block inconclusive
Cc1ccc(-n2c(-c3ccc(Cl)cc3)c[n+]3c2CCC3)cc1	none (no result: HPGD block, PNC assembly inh, ALDH1A1 block)
COc1ccc(NC(=O)c2ccc3c(=O)n(Cc4ccco4)c(=S)[nH]c3c2)c(OC)c1	ALDH1A1 block 0.89µM
O=C(c1ccc(Cl)cc1)N1CCC(O)(CSc2ccccc2)CC1	PNC assembly inh -91, ALDH1A1 block 1.4µM
O=C(NCc1nc2ccccc2[nH]1)c1cccs1	PNC assembly inh -87
O=C(CSc1ncn[nH]1)c1cccc([N+](=O)[O-])c1	HPGD block inconclusive, ALDH1A1 block inconclusive
COc1ncc2nc(-c3ccc(Cl)cc3)c(=O)n(CCC#N)c2n1	none (no result: HttQ103 aggreg, HPGD block, PNC assembly inh, CBFb-RUNX1 inh)
O=C(CN1CCOCC1)N1CCN(C(=O)CN2CCOCC2)CC1	none (no result: HttQ103 aggreg, HPGD block, PNC assembly inh, ALDH1A1 block, CBFb-RUNX1 inh)
Fc1ccccc1Cn1nnc2c(NCCc3ccccn3)ncnc21	ALDH1A1 block 7.9µM
O=C(COc1ccccc1Cl)N1CCN(c2ccc(F)cc2)CC1	HttQ103 aggreg inconclusive
C/C(=N\OCC(=O)Nc1ccccc1C(=O)O)c1cccs1	ALDH1A1 block inconclusive (no result: HPGD block, PNC assembly inh)

Compound activity (PubChem BioAssay)
